AHR activator – human AHR activation; 320,000 compounds, 2.5% hits; AID 2796; P35869; AHR-responsive luciferase reporter cells, luminescence; activation, % at 5 µM; in the data active = activation above about 47%;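 note: 0% = vehicle wells and 100% = reference agonist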
NR3A LBD binder – NR3A (human) ligand-binding domain modulation | NR3A LBD differential scanning fluorimetry, Tm shift; 0% = protein alone, 100% = glycine-bound protein | Tm shift relative to glycine control, % at 25 µM | 340,000 compounds, 2.5% hits;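 active = melting temperature shift of at least 10% of the positive control shift, at one fixed dose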
Mot1-301 SUMO – SUMOylation pathway inhibition by Mot1-301 growth rescue; S. cerevisiae Mot1-301 growth rescue, ATP luminescence, 38.5C; percent above DMSO median, 100 means doubled; AID 2716; growth rescue, % at 18.8 µM; 320,000 compounds, 1% hits;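 active = every valid replicate shows activation above 250% relative to neutral control wells; inactive = the rest, any valid replicate at or below 250%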;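 note: OY570 slx delta 5 strain wells were the positive control but not used for scaling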
Cardio protect – protects H9c2 cardiomyocytes from peroxide injury | H2O2 injury protection, ATPLite, 2 h | protection from H2O2 cell death, % at 20 µM | 360,000 compounds, 0.63% hits;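 active = compounds giving at least 50% protection of heart cells from peroxide-induced death in the single-dose screen, raw or plate-pattern-corrected value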;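 note: 0% = DMSO wells with peroxide and 100% = DMSO wells without peroxide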
AI-2 QS modul – Vibrio harveyi AI-2 quorum sensing modulation. activity change, % at 7.5 µM. Vibrio harveyi JMH597 AI-2 luminescence/OD600 ratio, 9 h; active compounds read low; strain lacks LuxN and CqsS sensors; 0 = neutral-control median. 300,000 compounds, 0.4% hits; in the data active = activity change below about -75%, passing the limit was not always enough;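 note: luminescence divided by OD600 gain over 9 h not by final OD600 alone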
NTR1 ag – NTR1 (human) agonism; 330,000 compounds, 0.17% hits; P30989; activation, % at 20 µM; NTR1-U2OS beta-arrestin-GFP spot imaging, agonist mode;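 active = activation at or above 40% of the spot to cytoplasm intensity ratio, with at least 20 cells analyzed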;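 note: 0% = DMSO without peptide and 100% = 100 nM NTR1 peptide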
Target sequence (P30989 whole entry, looked up): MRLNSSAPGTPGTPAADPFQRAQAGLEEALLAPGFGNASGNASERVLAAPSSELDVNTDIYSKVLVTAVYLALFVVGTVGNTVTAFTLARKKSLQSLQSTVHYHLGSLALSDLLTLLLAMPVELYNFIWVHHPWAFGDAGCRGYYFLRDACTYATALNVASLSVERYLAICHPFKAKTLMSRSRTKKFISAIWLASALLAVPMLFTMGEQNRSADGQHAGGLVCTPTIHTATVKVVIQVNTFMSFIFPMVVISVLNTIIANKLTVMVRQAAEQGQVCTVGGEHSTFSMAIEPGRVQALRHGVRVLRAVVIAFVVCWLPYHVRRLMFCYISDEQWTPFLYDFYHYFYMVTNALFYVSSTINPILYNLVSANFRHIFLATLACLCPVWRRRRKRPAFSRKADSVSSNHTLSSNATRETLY
Yeast Mot1 SUMO – yeast SUMO pathway inhibition in dose response; 2,300 tested, under 10 active; shares compounds with Mot1-301 SUMO; S. cerevisiae Mot1-301 galactose growth, ATP luminescence, 24 h; -100 = growth of slx-deleted rescue strain; growth activity, percent, % at 42 µM;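 active = Signal drops as the depositor expects, and the fitted half-maximal dose is no more than ten times the top valid tested dose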;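 note: more negative values mean stronger growth rescue toward the control strain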
Active calls of the source: *; nt = no result shown; + = active, no number. A selection: hits, their analogues and other compounds. The true share with any hit is near 6.2%.

SMILES	AHR activator	NR3A LBD binder	Mot1-301 SUMO	Cardio protect	AI-2 QS modul	NTR1 ag	Yeast Mot1 SUMO
Cc1ccccc1C(=O)NNC(=O)/C=C\C(=O)O	16	0	792*	9	-6	3	0
CN(CC(=O)Nc1ccncc1)S(=O)(=O)c1ccc(Br)cc1	6	0	12	-8	21	5	nt
O=C1c2ccccc2NC(c2ccccc2O)N1O (stereo not given)	24	-3	384*	52*	49	0	-1
COc1cccc(CN2CCN(C(=O)c3cccc4ccccc34)CC2)c1OC	-1	-2	735*	4	9	1	0
CCOc1ccccc1C(=O)N(Cc1cccs1)C1CCS(=O)(=O)C1 (stereo not given)	0	-3	+	-4	37	0	0
Cc1ccccc1-n1c(SCC(=O)NCC2CCCO2)nc2c([nH]c3ccccc32)c1=O (stereo not given)	14	-4	-20	1	16	0	nt
C=C(C)CNC(=S)N/N=C/c1ccc(N2CCOCC2)cc1	30	0	-15	0	2	0	nt
Cc1nnc(NCc2n[nH]c(=O)c3ccccc23)c2ccccc12	-9	-3	-7	-11	25	3	nt
O=C(N/N=C/c1ccccn1)c1cc([N+](=O)[O-])cc([N+](=O)[O-])c1	15	-2	11	40	-36	4	nt
CCN(CC)c1ccc(C=Nc2ccc(C)cc2C)c(O)c1	4	-1	nt	5	2	-1	nt
Cc1cccc(CN2[C@H](COC(=O)Nc3ccccc3)C=CS2(=O)=O)c1	nt	nt	nt	-2	nt	nt	nt
CCOc1ncccc1C(=O)OCC(=O)N(CC)c1ccccc1	-1	-2	439*	4	8	0	0
CCn1c(SCC(=O)Nc2ccc(OCc3ccccc3)cc2)nnc1-c1ccco1	1	-7	837*	-18	33	0	1
CSCc1c(C(=O)NCCc2ccccn2)oc2ccccc12	4	0	-10	-4	18	-1	nt
COc1ccc2c(c1)OC[C@H]1[C@H]2N2C(=O)c3ccccc3NC(=O)[C@@]2(C)[C@H]1c1ccccc1	1	-3	640*	1	nt	2	2
COc1ccc(CN2CCN(C(=O)c3cc(-c4cccnc4)nc4ccc(Cl)cc34)CC2)c(OC)c1OC	2	-1	510*	47	-9	2	0
O=S(=O)(NCC1CCCN(Cc2ccccc2O)C1)c1cccc2cccnc12 (stereo not given)	0	8	384*	4	1	1	2
O=C(O)c1cc2c(cc1NC(=O)c1ccccc1C(F)(F)F)OCCCO2	-2	1	-3	-7	13	1	nt
CCOC(=O)c1oc2cc(OC(C)=O)ccc2c(=O)c1-c1ccc(OC)c(OC)c1	-1	1	510*	6	-2	1	0
CCOC(=O)c1ccc(CNC(=O)C2CCCCC2C(=O)OCC(F)(F)F)o1 (stereo not given)	1	0	+	8	34	1	0
CCCCc1nnc(NC(=O)CSc2nc(O)c(-c3ccccc3)c(=O)[nH]2)s1	-1	-1	631*	2	38	0	1
O=C(CCCCCCC(=O)c1ccccc1)c1ccccc1	0	6	18	-9	63	0	nt
CC(=O)OCC(=O)c1c[nH]c2ccccc12	11	-2	-6	-1	17	-2	nt
O=C(NCc1ccccc1Cl)c1ccc(S(=O)(=O)N2CCCC2)cc1	1	2	nt	-3	nt	-2	nt
C=CCn1c(Cc2ccccc2)nnc1SCc1nc2ccccc2c(=O)[nH]1	2	0	-1	7	7	0	nt
SMILES	AHR activator	NR3A LBD binder	Mot1-301 SUMO	Cardio protect	AI-2 QS modul	NTR1 ag	Yeast Mot1 SUMO
CC(=O)N1CCc2cc(S(=O)(=O)NCCC3=CCCCC3)ccc21	0	2	+	-20	-6	-1	0
CC1(C)C=C(c2ccc(O)cc2)CC(C)(C)N1	-1	-1	660*	2	20	-1	1
CSc1ncccc1C(=O)Nc1ncc(C)s1	43	0	-12	-3	-4	-1	nt
O=C(CCNC(=O)c1ccc(Br)cc1)NCc1ccccc1F	3	0	812*	-4	nt	-1	-1
CCOC(=O)CC(S(=O)(=O)c1ccccc1)S(=O)(=O)c1ccccc1	nt	nt	nt	-21	nt	nt	nt
CCCOc1ccc(C(=O)Nc2cc(S(=O)(=O)N3CCOCC3)ccc2N2CCN(CC)CC2)cc1OC	nt	0	nt	4	nt	nt	nt
O=C(O)CCc1ccc(-c2ccccc2)n1NC(=O)c1cccs1	-2	-1	670*	1	32	-1	1
Cc1ccc(-c2csc3ncn(CC(=O)N4CCOCC4)c(=O)c23)cc1	-3	-2	362*	-1	-2	0	0
Cc1cc(C)c[n+](-c2nc3ccccc3nc2[N-]S(=O)(=O)c2ccc(Br)s2)c1	0	1	379*	-1	34	1	0
NC(=O)c1c(NC(=O)c2ccc([N+](=O)[O-])o2)sc2c1CCCC2	15	-2	-5	-7	27	5	nt
Cc1cc(C(=O)NC(Cc2c[nH]c3ccccc23)C(=O)O)c(C)o1 (stereo not given)	6	-2	-13	9	15	1	nt
Cc1ccc(C(=O)N/C(=C/c2ccccc2)C(=O)NCC2CCCO2)cc1 (stereo not given)	12	0	399*	8	4	-1	0
COC(=O)c1ccc(Cl)c(NC(=O)CN(c2ccc(OC)c(OC)c2)S(C)(=O)=O)c1	0	0	563*	-1	12	-1	0
COc1ccc(S(=O)(=O)N2CCc3cc4c(cc3C2C)OCCCO4)cc1 (stereo not given)	3	4	600*	-6	-5	2	-1
Cc1ccc(NC(=O)COC(=O)c2ccc(-n3cccn3)cc2)cc1C	1	0	nt	7	nt	-1	nt
CCCCCCn1c(=O)n2n(c1=O)C[C@]1(OC(=O)NC3CCCC3)CN(S(=O)(=O)c3ccc(C)cc3)C[C@]1(O)C2	nt	nt	nt	-6	nt	nt	nt
CC1(C)C[C@@H]1C(=O)N/C(=C\CCCCSC[C@H](N)C(=O)O)C(=O)O	-2	6	7	-4	nt	0	nt
CCCNCc1cc(OCC)c(OCC(N)=O)cc1Br	4	1	766*	15	8	1	0
CC(C)CN(/C=N/c1sc2c(c1C#N)CCCCC2)CC(C)C	10	2	305	-11	28	-2	nt
O=C(NNC(=O)C12CC3CC(CC(C3)C1)C2)c1ccccn1	1	1	998*	49	64	2	0

Bioassay records from PubChem.
